# Laboratory results published in PubChem BioAssay (EPA / NIEHS).
# Inconclusive results are not listed. The source made the active and inactive calls. The calls were made as follows: active = hit-call score of the fitted dose curve at least 0.9, where 1 is the maximum; inconclusive = response in the unintended direction; inactive = score below 0.9.
# Assay: ACEA_ER_AUC_viability: ACEA Biosciences xCELLigence Real-Time Cell Analysis on Estrogen Receptor Agonism for Viability (AID 2283782);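 also: hit means loss of impedance signal meaning reduced cell growth or viability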
# Outline: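 Viability endpoint: reduced impedance area under the curve relative to DMSO, recorded by real-time electrode sensing over ~80 h of continuous exposure. Duplicate plates of T47D in hormone-depleted medium; eight concentrations, 1:4 dilutions, 100 uM maximum.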
Structure (SMILES),outcome,AC50
O=C1OC(=O)c2ccc3c4c(ccc1c24)C(=O)OC3=O,inactive,–
CN1CN(C)CN(C)C1,inactive,–
Nc1c(Br)cc([N+](=O)[O-])cc1Br,inactive,–
Cc1ccc(S(=O)(=O)C(I)I)cc1,–,4.22 µM (active)
Nc1cc([N+](=O)[O-])cc(Cl)c1O,inactive,–
OCCC(O)CO (stereo not drawn),inactive,–
CSc1ccc(Cl)cc1,inactive,–
CCN(CC)c1ccc2c(c1)Oc1cc(N(CC)CC)ccc1C21OC(=O)c2ccccc21,–,8.06 µM (active)
Oc1ccc2c(c1)CCC2,inactive,–
O=C1c2ccccc2C(=O)c2c(Cl)cccc21,inactive,–
CO[Si](C)(CCC(F)(F)C(F)(F)C(F)(F)C(F)(F)C(F)(F)C(F)(F)F)OC,inactive,–
CCCCCCCC/C=C\CCCCCCCC(=O)N(C)CC(=O)O,–,83.4 µM (active)
CCCCCCCCCCCC(=O)Cl,–,79.8 µM (active)
CC(O)C#CC(C)O (stereo not drawn),–,26.7 µM (active)
Brc1ccccn1,inactive,–
NC(O)(C(F)(F)F)C(F)(F)F,inactive,–
NCC(F)(F)C(F)(F)C(F)(F)C(F)(F)C(F)(F)C(F)(F)F,inactive,–
CN(N=O)C(=O)N[C@@H]1[C@@H](O)[C@H](O)[C@@H](CO)O[C@@H]1O,inactive,–
CN(C(=O)C(F)(F)C(F)(F)C(F)(F)F)[Si](C)(C)C,inactive,–

Structure (SMILES),outcome,AC50
CC(C)C(=O)OCc1ccccc1,inactive,–
O=C=NCc1cccc(CN=C=O)c1,inactive,–
O=S(=O)(O)CCC(F)(F)C(F)(F)C(F)(F)C(F)(F)F,inactive,–
CCN(CCO)S(=O)(=O)C(F)(F)C(F)(F)C(F)(F)C(F)(F)C(F)(F)C(F)(F)C(F)(F)C(F)(F)F,–,20.2 µM (active)
O=S(=O)(OCC(F)(F)F)C(F)(F)C(F)(F)C(F)(F)C(F)(F)F,inactive,–
O=C(c1ccccc1)c1ccc(Cl)cc1,–,28.4 µM (active)
NC(=O)C(F)(F)C(F)(F)C(F)(F)C(F)(F)C(F)(F)C(F)(F)C(F)(F)F,inactive,–
FC(F)(F)C(F)(F)C(F)(F)C(F)(F)C(F)(F)C(F)(F)CC[Si](Cl)(Cl)Cl,inactive,–
CCC/C=C/CO,inactive,–
Cc1cc(O)c(C(C)(C)C)cc1C(C)(C)C,–,23.2 µM (active)
COC(=O)c1ccc(C=O)cc1,inactive,–
O=c1[nH]cccc1O,–,25.7 µM (active)
CCCCCC/C=C/CCCCCCCC(=O)O,–,50 µM (active)
O=C1C=CC(=O)N1c1ccc(Cc2ccc(N3C(=O)C=CC3=O)cc2)cc1,–,25.1 µM (active)
Cc1cccc(C)n1,inactive,–
CCc1cc(Cc2cc(CC)c(N)c(CC)c2)cc(CC)c1N,–,68.3 µM (active)
C=CC(=O)OCC(F)(F)C(F)(F)C(F)(F)C(F)(F)C(F)(F)C(F)(F)C(F)(F)C(F)F,inactive,–
N#CCCOCCC#N,inactive,–
COCCC(=O)OC,inactive,–
